# KDM4E inh: inhibitors of human JMJD2E histone demethylase; JMJD2E catalytic domain, FDH-coupled NADH fluorescence (FDH is formaldehyde dehydrogenase); Potency, µM (doses to about 57.1 µM), for inactives: at the highest dose activity change, negative = inhibition, actives largely listed as inhibitors; 230,000 compounds, 1.6% hits; active = well fitted inhibition curve with a large enough effect, not every such curve was filed as active; inconclusive = small, poorly fitted or top-dose-only effect, or another doubt; inactive = no such curve, though single readings can be large or run the other way;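 also: potency is read from the fitted curve at half-maximal effect; 0% = wells with enzyme and -100% = buffer wells without enzyme; nearly all actives have a fitted effect of over 50% in size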
# CBFb-RUNX1 inh: CBF-beta/RUNX1 interaction disruption; Q01196+Q13951; AlphaScreen CBFb-His/RUNX1-biotin binding, biochemical; Potency, µM (doses to about 59.8 µM), for inactives: at the highest dose activity, negative = inhibition, actives largely listed as inhibitors; 230,000 tested, under 10 active; AID 1477; also: % of control where 0% means no effect
#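 Proteins preincubated together for 20 min at RT before compound addition; 15 min later, nickel and streptavidin beads were added and left 90 min prior to AlphaScreen measurement.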
# HttQ103 aggreg: reduces HttQ103-GFP aggregates in PC12 cells | 220,000 compounds, 1.1% hits | AID 1688 | PC12 HttQ103-GFP aggregates, Acumen cytometry, 40 h | Potency, µM (titrated, usually from 46.1 µM), for inactives: top-dose activity change, negative = inhibition, most hits filed as inhibitors; also: potency is read from the fitted curve at half-maximal effect; % is scaled to controls: 0 for no effect and ±100 for the full control effect; nearly all actives have a fitted effect of over 60% in size
#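 Using laser scanning cytometry, GFP-positive aggregates were counted after lysis of PC12 cells induced with 100 nM tebufenozide to express HTT exon 1 Q103–GFP. Compounds were tested in titration.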
# ALDH1A1 inh: blocks purified human ALDH1A1 activity; Purified ALDH1A1, NADH fluorescence, propionaldehyde substrate; 220,000 compounds, 7.3% hits; Potency, µM (highest dose often 75.3 µM), for the others: top-dose activity, negative = inhibition, hits mostly inhibitors; active = well fitted inhibition curve with a large enough effect, not every such curve was filed as active; inconclusive = small, poorly fitted or top-dose-only effect, or another doubt; inactive = no such curve, though single readings can be large or run the other way;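 also: potency is read from the fitted curve at half-maximal effect; plate controls were no enzyme wells and a reference inhibitor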
# Target sequence (P00352 whole entry, looked up): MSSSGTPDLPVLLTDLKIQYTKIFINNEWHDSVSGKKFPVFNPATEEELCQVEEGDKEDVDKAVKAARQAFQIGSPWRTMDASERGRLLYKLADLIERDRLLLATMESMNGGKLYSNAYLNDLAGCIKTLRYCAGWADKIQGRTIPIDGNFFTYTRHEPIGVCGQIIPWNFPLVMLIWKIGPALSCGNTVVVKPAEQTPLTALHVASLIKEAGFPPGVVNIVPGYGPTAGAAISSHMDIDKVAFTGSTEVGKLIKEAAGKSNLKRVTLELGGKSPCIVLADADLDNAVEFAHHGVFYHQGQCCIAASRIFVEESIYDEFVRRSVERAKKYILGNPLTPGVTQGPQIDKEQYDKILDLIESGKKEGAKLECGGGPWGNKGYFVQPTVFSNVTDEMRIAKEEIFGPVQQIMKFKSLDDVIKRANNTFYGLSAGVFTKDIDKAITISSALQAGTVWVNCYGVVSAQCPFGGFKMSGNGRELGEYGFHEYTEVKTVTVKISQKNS
# HPGD block: HPGD (human) dehydrogenase inhibition | P15428 | purified HPGD, NADH fluorescence kinetic, PGE2 substrate | Potency, µM, inactives show at the highest dose activity change, negative = inhibition, hits mostly inhibitors | 150,000 compounds, 4.3% hits; active = well fitted inhibition curve with a large enough effect, not every such curve was filed as active; inconclusive = small, poorly fitted or top-dose-only effect, or another doubt; inactive = no such curve, though single readings can be large or run the other way; also: potency is read from the fitted curve at half-maximal effect; % is scaled to controls: 0 for no effect and ±100 for the full control effect
#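 NADH formation kinetics: reaction with 30 uM PGE2 and 1 mM NAD+ (final), 20 nM enzyme, Tris-HCl pH 8 with Tween 20, after 15 min compound preincubation at room temperature. Fluorescence change, last versus first of five reads.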
# HTT ATP protect: cytoprotection in Huntington HTT-Q103 PC12 cell model; 230,000 compounds, 0.14% hits; Potency, µM (top dose mostly 56.4 µM), without a hit: cytoprotection (ATP increase), hits mostly activators; PC12 HTT-Q103 induced, cytoprotection, ATP luminescence, 40 h; AID 1471; also: potency is read from the fitted curve at half-maximal effect; % of control where 0% means no effect; nearly all actives have a fitted effect of over 45% in size
#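 ATP quantification (ATPlite) reports survival of PC12 cells in which tebufenozide, 100 nM final, switches on Htt exon 1 with 103 glutamines linked to GFP; compounds are titrated.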
# The depositor's hits bear a star; ? = inconclusive; . = no result given; ! = a repeat was not active; [ ] = dose if it differs, or a comment. In the library only some 9.8% were active in any assay of this set; here they are far more common. Unless noted, calls follow the shape of the dose curve; as a rule, active = well fitted curve in the direction sought with a large enough effect; inconclusive = small, poorly fitted or top-dose-only effect, or another doubt; inactive = no such curve, though single readings can be large; an effect the other way counts as inactive or inconclusive.
SMILES,KDM4E inh,CBFb-RUNX1 inh,HttQ103 aggreg,ALDH1A1 inh,HPGD block,HTT ATP protect
O=C(NCC1CCCO1)C1CCC(CNS(=O)(=O)c2ccccc2)CC1 (stereo unspecified),-1%,7%,-8%,14µM*,-9%,19%[10 µM]
COc1ccccc1N1CCN(Cc2ccc(Br)o2)CC1,3%,8%,32%,13µM*,-9%,2%
COc1cccc(NC(=O)Cn2c(=O)n(-c3ccccc3)c(=O)c3sccc32)c1,1%,3%,-29%,-12%,.,-24%
Cn1c(SCC(=O)Nc2sc3c(c2C#N)CCC3)nnc1C1COc2ccccc2O1 (stereo unspecified),6%,-18%,30%,14%,-7%,6%[10 µM]
Cc1ccc(CNC(=O)C2CCN(S(=O)(=O)c3cccs3)CC2)o1,?,5%,?,14µM*,-25%,11%[10 µM]
CC1(C)CC(=O)C2=C(C1)N(c1ccc(F)cc1)C(=O)C2(NC(=O)c1ccccc1F)C(F)(F)F (stereo unspecified),6%,0%,8%,24%,-7%,.
COc1cc(NC(=S)NC(=O)c2ccco2)ccc1NC(=O)C(C)C,5%,1%,13%,-11%,.,3%[10 µM]
CNS(=O)(=O)c1cc(OCC(N)=O)c(C)cc1Cl,-1%,-7%,0%,5%,-15%,-5%[0.074 µM]
COc1ccc(C(=S)NCS(=O)(=O)c2ccc(C)cc2)cc1,-25%,8%,8%,22µM*,25µM*,.
CC1CCCN(C(=O)C2CCN(CCCc3ccccc3)CC2)C1 (stereo unspecified),9%,-3%,-5%,-9%,-11%,-2%
COc1c(Br)cc(Br)cc1/C=C1/C(=O)N=C(N)N1C,1%,-21%,-30%,11%,.,-3%
O=C(c1sc2cc(F)ccc2c1Cl)N1CCN(c2ccccc2)CC1,0%,4%,-15%,?,-21%,4%[10 µM]
O=C(NCCc1c[nH]c2ccccc12)C(=O)NCC(c1cccnc1)N1CCN(c2ccccc2)CC1 (stereo unspecified),?,1%[2.36 µM],3.5µM*,14%,-2%,.
CCN1CCN(c2nc3ccccn3c(=O)c2/C=C(\C#N)S(=O)(=O)c2ccccc2)CC1,?,-5%,-9%[9.22 µM],.,.,-13%[10 µM]
COc1ccc2cc(CN(CC3CCCO3)S(=O)(=O)c3ccc(C(C)=O)cc3)c(=O)[nH]c2c1 (stereo unspecified),-5%,-6%,22%,?,-12%,23%
CC(=O)c1cccc(S(=O)(=O)N2CCCC(c3nc(-c4ccc(C)o4)no3)C2)c1 (stereo unspecified),-5%,-14%,-8%,10µM*,-27%,-7%
O=C1C2C(C(=O)N1/N=C/c1ccc(N3CCCCC3)o1)C1C=CC2C12CC2 (stereo unspecified),1%,-1%,-6%,8.9µM*,-17%,27%[10 µM]
Cc1ccc(S(=O)(=O)CCSc2cccc(C(=O)Nc3ccccc3C(=O)O)c2)cc1,-2%,-6%,1%,?,16µM*,-2%[10 µM]
O=C(OC1CCOC1=O)c1ccc(NS(=O)(=O)c2cccs2)cc1 (stereo unspecified),-1%,1%,7%,?,.,-14%
COCCn1c(=S)[nH]c2cc(C(=O)NC(C)C)ccc2c1=O,7%,-3%,-6%,0.18µM*,-12%,-45%
CC(C)(C)c1ccc(/C=C(\C#N)C(=O)NCCN2CCOCC2)cc1,-28%,8%,8%[9.22 µM],-8%,.,5%[10 µM]
Cc1ccc(-n2nnc3c(=O)n(CC(=O)OCc4ccccc4)cnc32)cc1,-9%,13%,0.0028µM*,-7%,-18%,.
CN(C)S(=O)(=O)c1ccc(NC(=O)CCNC(=O)c2ccc([N+](=O)[O-])cc2)cc1,6%,9%,-18%,10µM*,.,-10%[10 µM]
CCC(C)NC(=O)/C(=C/c1ccco1)c1ccccc1 (stereo unspecified),9%,0%,12%,?,25µM*,-4%
CCC1(C)Cc2c(sc(NC(=S)NC(=O)c3ccccc3)c2C#N)CO1 (stereo unspecified),4%,2%,-7%,?,7.9µM*,9%[10 µM]
SMILES,KDM4E inh,CBFb-RUNX1 inh,HttQ103 aggreg,ALDH1A1 inh,HPGD block,HTT ATP protect
O=c1c(CCc2ccccc2)nc2cnc(Nc3ccccc3)nc2n1C[C@H]1CCCO1,.,.,.,?,.,-16%
Cc1ccc(C)c(C(=O)N(Cc2nc(-c3ccc(Cl)cc3)no2)C(C)C)c1,-7%,6%,22µM*,4%,-18%,-1%
CC1(C)Cc2c(sc3c2c(=N)n(Cc2ccco2)c(=O)n3CC(=O)Nc2ccc(Cl)cc2)CO1,6%,-5%,?,20µM*,-21%,-29%[0.074 µM]
CCOC(=O)C1CCCN(C2CC(=O)N(c3ccc(C)cc3)C2=O)C1 (stereo unspecified),-2%,6%,-1%,-8%,-5%,-4%
CCCN1C(=O)/C(=C/c2ccc(N3CCOCC3)cc2)NC1=S,1%,4%,19%,6.3µM*,.,-13%
C=CCOc1cccc(C2C(C(=O)c3ccco3)=C(O)C(=O)N2CCN2CCOCC2)c1 (stereo unspecified),-15%,6%,19%,25µM*,-16%,8%
Cc1ccc(NC(=O)/C(C#N)=C(\N)C(Cl)(Cl)Cl)nc1,?,-5%,-9%,?,.,-20%
CCOc1ccc(C(C#N)N2CCOCC2)cc1OC (stereo unspecified),-20%,8%,-2%,10µM*,-13%,13%
CSc1ccc(S(=O)(=O)Nc2ccc3c4c(cccc24)CC3)cc1,4%,-7%,?,?,-13%,-26%
O=C(c1ccc(NS(=O)(=O)c2ccccc2)cc1)N1CCCC1,7%,7%,-3%,?,18µM*,-22%[0.074 µM]
Cc1ccc(CNC(=O)CSc2c3c(nc4cc(Cl)ccc24)CCCC3)o1,-23%,-10%,17%[9.22 µM],20µM*,?,?
CCCCN1/C(=C/c2ccc3ccccc3[n+]2CC)Sc2ccccc21,14µM*,-4%,2.5µM*,?,.,-59%[10 µM]
NC(=O)C1CCN(C2CC(=O)N(c3cccc(F)c3)C2=O)CC1 (stereo unspecified),3%,0%,-3%,22µM*,0%,-12%[0.074 µM]
Cc1ccc2ccc(S(=O)(=O)n3nc(C)cc3C)cc2c1,0%,1%,-14%,0.89µM*,?,-4%[10 µM]
COc1ccc2sc3ccccc3c(=O)c2c1,?,?,-14%,?,-28%,-6%
CN1CCN(S(=O)(=O)c2cccc(C(=O)Nc3ccccc3N3CCOCC3)c2)CC1,-2%,3%,-13%,9%,.,-9%
Nc1ccccc1SC1CC(=O)N(c2ccc(Cl)c(Cl)c2)C1=O (stereo unspecified),2%,13%,-26%[9.22 µM],2%,.,3%[10 µM]
CC1CCCN(CCCOc2ccc(Br)cc2Cl)C1 (stereo unspecified),?,2%,1%[9.22 µM],-2%,.,-4%[10 µM]
OC1(c2ccc(Cl)c(Cl)c2)C[n+]2ccccc2N1Cc1ccccc1 (stereo unspecified),?,1%,-21%[9.22 µM],.,.,2%[10 µM]
CCOC(=O)C(CCc1ccccc1)NC1CCc2ccccc2N(CC(=O)O)C1=O (stereo unspecified),?,6%,-22%,-3%,-8%,-60%
Cn1ncc(N2CCN(C(=O)c3ccc(Cl)cc3)CC2)c(Cl)c1=O,2%,18%,15%,2%,.,11%[10 µM]
CCOc1ccc(Br)cc1C1C(C(=O)OC)=C(N)Oc2cc(N(C)C)ccc21 (stereo unspecified),-3%,-28%,-20%,-21%,-14%,-30%
